Shown are actives, neighbours in structure and some others; about 4% of the full set was active somewhere.
Wnt bcat act – Wnt/beta-catenin pathway activators, primary screen, cell-based, plate reader, single point. Wnt/beta-catenin reporter cell assay, activator. 300,000 compounds, 1.2% hits. activation, % at 9.35 µM; in the data active means activation above about 30%, passing the limit was not always enough; inconclusive means no clear call, values can overlap the other calls;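 further: 0% = neutral control wells and 100% = positive control wells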
PAX8 inh HTS – inhibitors of PAX8-driven TPO luciferase reporter, primary screen, RMG-I cells, single concentration; SteadyGlo, 24 h; 360,000 compounds, 1.2% hits; inhibition, % at 12.6 µM; AID 652154, 2013;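 active means mean replicate inhibition at least 60% with every replicate also reaching 60%; inconclusive means only one of the two criteria is met; inactive means mean below 60% and not all replicates reaching 60%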;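 further: luciferase light reporting Pax8 driven TPO promoter activity; plate controls were median of neutral control wells for no effect and mitoxantrone controls for full effect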
MITF act – activators of MITF-driven TRPM1 promoter reporter, primary screen, cell-based, SK-MEL-5, luciferase, single point | SK-MEL-5 TRPM1-promoter luciferase, 24 h; % of positive control, neutral wells = 0 | activation, % at 12.5 µM | 300,000 compounds, 0.75% hits;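 active means mean activation of at least 80% with every replicate also reaching 80%; inconclusive means mean reaches 80% but some replicate falls short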;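 further: 0% = neutral control wells and 100% = parthenolide positive control wells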
esBAF inh – Bmi1 luciferase reporter increase in mESCs, primary screen, esBAF inhibitor project, mouse ES cells, Bmi1 luciferase knock-in, single point. 350,000 compounds, 2% hits. 24 h; 100% = twice the neutral-well signal. reporter increase, % at 12.5 µM; in the data active means activation above about 40%; inconclusive means no clear call, values can overlap the other calls;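 further: 0% = median of the plate's neutral control wells and 100% = double that signal; a rise in the Bmi1 reporter signal indicates esBAF inhibition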
EWS-Fli block – EWS/Fli-driven NR0B1 reporter inhibitors, primary screen, A673 cells, NR0B1 luciferase, luminescence, MLPCN library; viability-normalised; inhibition, % at 12.6 µM; 350,000 compounds, 0.67% hits; AID 651661, 2012;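 active means mean inhibition of at least 50% after viability correction, with every replicate also passing that limit; inconclusive means mean reaches 50% but only one of two replicates passes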;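 further: firefly luciferase signal divided by Alamar Blue viability fluorescence both relative to DMSO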
MITF TRPM1 inh – inhibitors of MITF-dependent TRPM1 promoter reporter, primary screen, cell-based, SK-MEL-5, single point, luciferase. SK-MEL-5 TRPM1 promoter luciferase, 24 h. inhibition, % at 12.5 µM. 330,000 compounds, 0.83% hits. AID 488899, 2010;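 active means mean inhibition across replicates of 60% or more, whatever share of single replicates reaches that level; inconclusive means some that reach 60%, reason not given; inactive means mean inhibition across replicates below 60%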
Numbers without * were called inactive; ? = inconclusive; nt = no result given.

SMILES | Wnt bcat act | PAX8 inh HTS | MITF act | esBAF inh | EWS-Fli block | MITF TRPM1 inh
COc1ccc(-c2cnc3c(NC=O)cc(-c4ccc(F)cc4)cn23)cc1OC | -9 | 69* | nt | -40 | 34 | nt
COc1ccc2c(c1)CCc1c(C(=O)N(C)c3ccccc3)noc1-2 | ? | -89 | 55 | 56* | -105 | -56
O=C1c2ccccc2C(=O)N1CCSc1ccccc1 | nt | nt | nt | 50* | nt | -47
N=c1n(CC(=O)c2ccc([N+](=O)[O-])cc2)c2ccccc2n1Cc1ccccc1 | nt | 4 | -83 | nt | nt | 85*
COc1cccc(-c2cnc3c(NC=O)cc(-c4ccc(OC)cc4OC)cn23)c1 | -9 | 99* | nt | -43 | 32 | nt
CNC(=O)C[C@@H]1CC[C@H]2[C@H](COc3ccc(NC(=O)Nc4c(C)noc4C)cc3C(=O)N2C)O1 | nt | -11 | nt | -3 | -4 | nt
O=C(Cc1cccc2ccccc12)NNC(=O)c1cccs1 | nt | nt | nt | 9 | nt | -8
COc1cccc(S(=O)(=O)N(C)C[C@@H]2OCc3ccccc3-c3c(n(C)c4ccccc34)C(=O)N([C@H](C)CO)C[C@H]2C)c1 | nt | 44 | nt | 3 | 20 | nt
CCOc1ccc(NC(=O)CN(C)S(=O)(=O)c2cccs2)cc1 | nt | nt | 40 | 54* | nt | -41
COc1ccc2c3c([nH]c2c1)[C@@H](CO)N(S(C)(=O)=O)CC31CCN(C(=O)CN(C)C)CC1 | nt | nt | nt | nt | -10 | nt
CC(C)(O)C(=O)N/N=C\c1ccc(OC/C=C/c2ccccc2)cc1 | 13 | -174 | 105* | 29 | nt | -100
Cc1cnc(C(=O)Nc2ccc(F)c(F)c2)cn1 | nt | nt | 79 | 62* | nt | -89
COc1cccc(/C=C/c2ccncc2)c1OC | -1 | nt | 25 | 15 | nt | -22
COc1cc(/C=N/NC(=O)c2ccccc2O)ccc1OCC(=O)Nc1ccccc1 | -1 | -30 | 66 | 19 | -38 | -72
O=C(Nc1nnc(-c2ccccc2)s1)c1ccccc1F | 24 | -211 | nt | 70* | -82 | nt
CCOc1cc(/C=N\Nc2ccc([N+](=O)[O-])cc2)ccc1OCC(=O)Nc1ccc(C)c(C)c1 | -4 | nt | -1 | -7 | nt | 2
CCOC(=O)c1cc2sccc2n1CC(=O)N1c2ccccc2CC1C (centres undefined) | -2 | nt | -64 | nt | nt | 63*
OCCn1c(-c2ccc(F)cc2)csc1=Nc1ccccc1 | 6 | -2 | 4 | nt | nt | -8
CCC(=O)N1C[C@H](C)[C@H](OC)CN(C)C(=O)c2cc(NC(=O)NC(C)C)ccc2OC[C@H]1C | nt | nt | nt | -4 | -2 | nt
CC(C)(C)CC(=O)Nc1nnc(-c2cccs2)s1 | 52* | -151 | 44 | 48* | nt | -40
O=C(N/N=C/c1c(O)ccc2ccccc12)c1ccc(CO)nc1 | -2 | 71* | nt | -59 | 4 | 46
O=[N+]([O-])c1ccccc1S(=O)(=O)Nc1cccc(-c2ccc(N3CCCC3)nn2)c1 | 2 | -12 | 27 | 34 | -18 | -29
C[C@@H]1CCCCO[C@@H](CN(C)S(=O)(=O)c2cccs2)[C@H](C)CN([C@H](C)CO)C(=O)c2cc(NC(=O)c3ccccc3)ccc2O1 | nt | 0 | nt | -3 | 20 | nt
COC(=O)C[C@@H]1C[C@@H]2c3cc(NC(=O)CN(C)C)ccc3O[C@@H]2[C@H](CO)O1 | nt | -17 | nt | -12 | -1 | nt
Cc1cccc(C(=O)NCCc2ccccc2)c1 | ? | -72 | 105* | 2 | -42 | -95
SMILES | Wnt bcat act | PAX8 inh HTS | MITF act | esBAF inh | EWS-Fli block | MITF TRPM1 inh
CCCC(=O)Nc1nc(C)c(-c2csc(Nc3cc(OC)ccc3OC)n2)s1 | -7 | 48 | -7 | -4 | 32 | 10
O=C(C[C@@H]1CC[C@H](NC(=O)CCN2CCCCC2)[C@@H](CO)O1)Nc1ccc(-c2ccccc2)cc1 | nt | 4 | nt | -2 | -15 | nt
COc1ccc(C(=O)COc2ccc(F)cc2)c(O)c1 | 0 | -164 | 74 | 68* | -34 | -68
C[C@H](CO)N1C[C@H](C)[C@H](CN(C)S(=O)(=O)c2ccc(-c3ccccc3)cc2)OCc2cn(nn2)CCCC1=O | nt | -6 | nt | -6 | 5 | nt
Nc1c(C(=O)Nc2ccc3c(c2)OCCO3)nnn1Cc1cccc(Cl)c1 | 47* | -165 | 101* | 55* | -98 | -100
C[C@@H]1CN([C@H](C)CO)C(=O)c2cccc(NC(=O)c3nc4ccccc4s3)c2O[C@H]1CN(C)Cc1ccc(C(=O)Nc2ccccc2N)cc1 | nt | nt | nt | 12 | -6 | nt
Nc1ccc(O)c2c(=O)cc(-c3ccccc3Cl)oc12 | 54* | -154 | 109* | nt | -43 | -112
O=C(CSc1nnc(Cc2cccs2)n1C1CCCCC1)N1CCN(C(=O)c2ccco2)CC1 | -3 | 74* | -25 | 8 | nt | 25
COc1ccc2nc(SCC(=O)NC3CCCC3)c(C)cc2c1 | -3 | 14 | -25 | -7 | 55* | 24
Cc1ccc(-n2ncc(C(=O)Nc3cc(Cl)cc(Cl)c3)c2C2CCNCC2)cc1C | -8 | 57 | -83 | -56 | 62* | 85*
COc1ccc(S(=O)(=O)N(C)C[C@H]2Oc3ccc(NC(=O)Nc4c(C)noc4C)cc3CC(=O)N([C@H](C)CO)C[C@H]2C)cc1 | nt | nt | nt | 1 | 2 | nt
CCCNC(=O)C[C@H]1C[C@H]2c3cc(N(C)C)ccc3O[C@H]2[C@@H](CO)O1 | nt | nt | nt | nt | 2 | nt
C[C@@H]1CN([C@H](C)CO)C(=O)c2cc(NC(=O)CCCCCC(=O)Nc3ccccc3N)ccc2O[C@@H](C)CCCCO[C@H]1CN(C)Cc1ccc(Cl)c(Cl)c1 | nt | 80* | nt | nt | -20 | nt
Cc1ccc(NC(=O)C2CCN(S(=O)(=O)c3c(C)noc3/C=C/c3ccco3)CC2)nc1 | -10 | 30 | -72 | -3 | nt | 72*
Cc1cccc(N2CCN(C(=O)c3cc(S(=O)(=O)N4CCOCC4)cn3C)CC2)c1C | -1 | 4 | 1 | 4 | 13 | 1
CCOc1ccc(NC(=O)COc2ccccc2)c([N+](=O)[O-])c1 | 2 | -196 | 130* | 62* | -16 | -124
Oc1ccc(/C=N/Nc2cccc3cccnc23)c(O)c1 | nt | nt | 44 | 79* | nt | -45
O=C(Nc1ccc2nn(-c3ccccc3)nc2c1)c1cccnc1 | -2 | nt | 69 | 53* | nt | -67
O=C(CSCC(=O)Nc1nc(-c2ccc3c(c2)OCO3)cs1)Nc1nccs1 | 24 | -168 | 12 | 44* | -56 | -11
COc1ccc2c3c(n(C)c2c1)[C@H](CO)N(Cc1cccnc1)CC31CN(C(=O)NC(C)C)C1 | nt | nt | nt | nt | -15 | nt
C[C@@H]1CN([C@H](C)CO)C(=O)c2ccccc2-c2ccccc2CO[C@H]1CN(C)C(=O)Nc1ccc(F)cc1 | nt | -34 | nt | 7 | 5 | nt
COc1ccc(S(=O)(=O)Nc2ccc3c(c2)C(=O)N([C@@H](C)CO)C[C@@H](C)[C@@H](CN(C)Cc2ccc(C(=O)Nc4ccccc4N)cc2)O3)cc1 | nt | nt | nt | -26 | 49 | nt
C/C=C/c1ccc2c(c1)O[C@@H](CN(C)C(=O)C1CCOCC1)[C@@H](C)CN([C@@H](C)CO)S2(=O)=O | nt | nt | nt | 0 | -9 | nt

From PubChem
